Measurements reported in PubChem BioAssay (Tox21).
Values joined by “and” are separate entries in the source; they are usually repeats but may differ in a detail not shown here. Identical values can stand only once. Results filed as inconclusive are left out. Some structures have more than one record in an assay (separate samples or runs), and their calls can disagree. Active and inactive are the calls of the source. Unless noted, the call rests on the fitted dose curve; in most records, active means well fitted curve in the direction sought with a large enough effect in the repeat runs; inconclusive means weak or mixed curves; inactive means no such curve, though single readings can be large; an effect the other way counts as inactive or inconclusive.

Assays:
[1] = qHTS assay for small molecule agonists of the p53 signaling pathway (AID 651631; calls by dose curve; further: nearly all actives have a fitted effect of over 15% in size; further: potency means the concentration at half of the fitted maximal effect)
How it was run: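 Agonist mode screen using a stably integrated beta-lactamase gene under p53 response elements in HCT-116 cells. Compound exposure lasts 16 h at 37 °C; fluorescence intensity is measured following 2 h FRET substrate loading.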

[2] = qHTS assay for small molecules that induce genotoxicity in human embryonic kidney cells expressing luciferase-tagged ATAD5 (AID 651632); further: nearly all actives have a fitted effect of over 15% in size
How it was run: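 Quantitative HTS in HEK293T expressing luciferase-tagged ATAD5, whose levels rise upon DNA damage. Exposure ran 16 hr at 37C and 5% CO2, with luminescence read 30 min after Amplite addition at room temperature.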

[3] = qHTS assay for small molecules that induce genotoxicity in human embryonic kidney cells expressing luciferase-tagged ATAD5 - cell viability (AID 651634; calls by dose curve; further: nearly all actives have a fitted effect of over 25% in size; further: potency means the concentration at half of the fitted maximal effect)
How it was run: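 After 15.5 hr incubation with compound at 37C, 5% CO2, HEK293T ATAD5-luciferase cells received CellTiter-Fluor reagent; fluorescence intensity was quantified following 30 min at 37C.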

[4] = qHTS assay for small molecule disruptors of the mitochondrial membrane potential - cell viability (AID 720634; calls by dose curve; further: nearly all actives have a fitted effect of over 20% in size; further: potency means the concentration at half of the fitted maximal effect)
How it was run: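 ATP-based luminescent viability readout (CellTiter-Glo, 30 min, room temperature) in HepG2 cells multiplexed with the m-MPI membrane potential dye; compound exposure lasted 1 hr at 37 C.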

[5] = qHTS assay to test for compound auto fluorescence at 590 nm (red) in HepG2 cells (AID 720674)
How it was run: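 Seeding: 2,000 HepG2 cells/well, MEM/10% FBS, overnight 37 C. Dosing: compound vs DMSO. Incubation: 1 hr, 37 C, 5% CO2. Read: fluorescence 540 ex/590 em, Rose Bengal sodium as red reference.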

[6] = qHTS assay to test for compound auto fluorescence at 535 nm (green) in HepG2 cells (AID 720675)
[7] = qHTS assay to test for compound auto fluorescence at 460 nm (blue) in HEK293 cells (AID 720678)
How it was run: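 Intrinsic compound fluorescence is recorded in live HEK293 cultures after overnight incubation at 37C, 5% CO2, using excitation 405 nm and emission 460 nm. Values are referenced to triamterene.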

[8] = qHTS assay to test for compound auto fluorescence at 590 nm (red) in HEK293 cells (AID 720679)
How it was run: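 Red autofluorescence, HEK293 cells: 2,000 cells/well; attach 4-5 hr 37C; add 23 nL cpd or DMSO; incubate o/n 37C 5% CO2; read Ex540/Em590; Rose Bengal sodium reference.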

[9] = qHTS assay to test for compound auto fluorescence at 535 nm (green) in HEK293 cells (AID 720680)
[10] = qHTS assay to test for compound auto fluorescence at 460 nm (blue) in HEK293 cell free culture (AID 720681)
How it was run: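 Compounds were added to cell-free DMEM with 10% FBS and fluorescence read directly. The blue channel used 405 nm excitation and 460 nm emission, with triamterene as the reference fluorophore.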

[11] = qHTS assay to test for compound auto fluorescence at 535 nm (green) in HEK293 cell free culture (AID 720682)
How it was run: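 No cells present: wells hold DMEM supplemented with 10% FBS, into which compound or vehicle is pinned. Green emission is then recorded (485 nm excitation, 535 nm emission) and scaled to fluorescein.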

[12] = qHTS assay to test for compound auto fluorescence at 590 nm (red) in HEK293 cell free culture (AID 720683)
How it was run: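 Cell-free wells of DMEM with 10% FBS received compound, and intrinsic fluorescence was read at excitation/emission 540/590 nm. Values expressed as equivalence to Rose Bengal sodium.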

[13] = qHTS assay to test for compound auto fluorescence at 590 nm (red) in HepG2 cell free culture (AID 720684)
How it was run: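 Rose Bengal sodium served as the reference for red signal. Test compounds were dispensed into serum-containing MEM (10% FBS) without cells, and plates were read at 540/590 nm.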

[14] = qHTS assay to test for compound auto fluorescence at 460 nm (blue) in HepG2 cell free culture (AID 720685)
How it was run: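 Cell-free plates of MEM plus 10% FBS received 23 nL compound or DMSO vehicle; blue-channel (405/460 nm) intensity scored against triamterene as reference fluorophore.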

[15] = qHTS assay to test for compound auto fluorescence at 535 nm (green) in HepG2 cell free culture (AID 720686)
[16] = qHTS assay to test for compound auto fluorescence at 460 nm (blue) in HepG2 cells (AID 720687)
How it was run: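 HepG2 cells in MEM with 10% FBS, attached overnight at 37 C, were exposed to compound or DMSO for 1 hr at 37 C, 5% CO2. Blue fluorescence was read at 405/460 nm, with triamterene as reference fluorophore.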

[17] = molecular target: Glucocorticoid receptor (Homo sapiens) (UniProt P04150); test: qHTS assay to identify small molecule agonists of the glucocorticoid receptor (GR) signaling pathway (AID 720691; active means well fitted activation curve with a large enough effect in the signal ratio in the repeat runs, not every such curve was filed as active; the % refers to the signal ratio); settings: GR-bla HeLa, beta-lactamase reporter ratio, 18 h; activation: at 62.4 µM (top of the series)
How it was run: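 Cells: GR-bla HeLa, endogenous GR with stably integrated GRE-beta-lactamase reporter. Treatment 18 h, 37 C, compounds delivered in DMSO. Detection via LiveBLAzer B/G FRET substrate, 2 h RT, fluorescence intensity.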

[18] = molecular target: Glucocorticoid receptor (Homo sapiens) (UniProt P04150); test: qHTS assay to identify small molecule antagonists of the glucocorticoid receptor (GR) signaling pathway (AID 720692; active means well fitted inhibition curve with a large enough effect in the signal ratio in the repeat runs, not every such curve was filed as active; the % refers to the signal ratio; further: potency means the concentration at half of the fitted maximal effect)
How it was run: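 Quantitative HTS in antagonist format: HeLa cells expressing endogenous GR and a stably integrated GRE-bla reporter, stimulated with 5 nM dexamethasone (final) alongside test compounds for 18 h.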

[19] = qHTS assay for small molecule agonists of the p53 signaling pathway - cell viability (AID 651633; calls by dose curve; further: nearly all actives have a fitted effect of over 30% in size; further: potency means the concentration at half of the fitted maximal effect)
How it was run: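 p53RE-bla cells were treated with compound for 16 hours at 37 C. Cytotoxicity was then measured as CellTiter-Glo luminescence after 30 min at room temperature.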

[20] = qHTS assay for small molecule disruptors of the mitochondrial membrane potential (AID 720635); further: potency means the concentration at half of the fitted maximal effect
How it was run: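 HepG2 cells exposed to compound 1 hr at 37C, then Mito-MPS dye 30 min. Ratio read of aggregate (540/590 nm) versus monomer (490/535 nm) fluorescence.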

Measured: Potency

Sequence of Glucocorticoid receptor (Homo sapiens) (P04150 whole entry, looked up): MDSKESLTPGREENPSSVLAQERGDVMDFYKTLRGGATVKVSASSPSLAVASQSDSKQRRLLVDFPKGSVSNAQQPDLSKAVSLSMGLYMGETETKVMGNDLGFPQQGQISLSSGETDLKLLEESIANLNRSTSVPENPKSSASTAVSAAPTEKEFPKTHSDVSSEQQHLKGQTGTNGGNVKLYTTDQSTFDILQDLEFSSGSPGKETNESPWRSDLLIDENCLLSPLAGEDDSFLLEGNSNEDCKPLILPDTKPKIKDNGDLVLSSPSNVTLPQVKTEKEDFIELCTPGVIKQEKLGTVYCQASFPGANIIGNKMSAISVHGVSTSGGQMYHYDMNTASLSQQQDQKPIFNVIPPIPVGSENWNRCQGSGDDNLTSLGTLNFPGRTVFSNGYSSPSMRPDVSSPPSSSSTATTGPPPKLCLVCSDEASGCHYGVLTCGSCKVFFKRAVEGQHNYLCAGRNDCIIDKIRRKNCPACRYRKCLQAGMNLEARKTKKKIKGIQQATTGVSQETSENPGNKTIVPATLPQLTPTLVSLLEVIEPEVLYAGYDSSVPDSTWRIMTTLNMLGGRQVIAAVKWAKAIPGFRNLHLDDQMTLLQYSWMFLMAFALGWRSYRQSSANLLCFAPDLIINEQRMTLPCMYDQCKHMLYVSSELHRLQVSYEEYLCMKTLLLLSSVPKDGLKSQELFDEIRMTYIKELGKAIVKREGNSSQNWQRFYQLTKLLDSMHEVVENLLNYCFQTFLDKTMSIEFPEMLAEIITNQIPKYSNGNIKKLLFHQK

CC1CCCNC1 (stereo not drawn)
inactive: [1] | [2] | [3] | [4] | [5] | [6] | [7] | [8] | [9] | [10] | [11] | [12] | [13] | [14] | [15] | [16] | [17] | [18]

CN(C)CCCN1c2ccccc2Sc2ccc(C(F)(F)F)cc21
inactive: [2] | [5] | [6] | [7] | [8] | [9] | [10] | [11] | [13] | [14] | [15] | [16] | [17]
active: [1] 11.9 µM | [19] 29.8 µM

C/C=C/C(=O)Oc1c(CCCCCC(C)C)cc([N+](=O)[O-])cc1[N+](=O)[O-]
active: [1] 0.864 µM | [3] 19.3 µM | [4] 3.06 µM | [20] 109 nM | [18] 3.09 µM
inactive: [2] | [5] | [6] | [7] | [8] | [9] | [10] | [11] | [12] | [13] | [14] | [15] | [16]

CC(C)(c1cc(Br)c(O)c(Br)c1)c1cc(Br)c(O)c(Br)c1
inactive and 60.9 µM (active): [4]
active: [1] 48.4 µM and 41 µM | [19] 60.9 µM and 24.3 µM and 23 µM | [20] 4.84 µM and 7.67 µM and 1.83 µM
inactive: [2] | [5] | [6] | [7] | [8] | [9] | [10] | [11] | [12] | [13] | [14] | [15] | [16]

C=CCCCCCCC=C
inactive: [1] | [19] | [3] | [4] | [20] | [5] | [6] | [7] | [8] | [9] | [10] | [11] | [13] | [14] | [15] | [16]

O=C(NO)c1ccccc1
active: [1] 65.3 µM
inactive: [3] | [4] | [5] | [6] | [7] | [8] | [9] | [10] | [11] | [13] | [14] | [15] | [16] | [17]

CC(O)C#CC(C)O (stereo not drawn)
inactive: [1] | [3] | [4] | [5] | [6] | [7] | [8] | [9] | [10] | [11] | [13] | [14] | [15] | [16] | [17]

CCCC(CC)CCCCCCCN (stereo not drawn)
inactive: [1] | [2] | [19] | [4] | [5] | [6] | [7] | [8] | [9] | [10] | [11] | [12] | [13] | [14] | [15] | [16] | [17] | [18]

NC(=O)c1ccccc1N
inactive: [1] | [2] | [3] | [4] | [20] | [5] | [6] | [7] | [8] | [9] | [10] | [11] | [13] | [14] | [15] | [16]

O=C1c2c(O)ccc([N+](=O)[O-])c2C(=O)c2c([N+](=O)[O-])ccc(O)c21
inactive: [2] | [5] | [6] | [7] | [8] | [9] | [10] | [11] | [12] | [13] | [14] | [15] | [16]
active: [19] 8.56 µM | [3] 9.6 µM | [4] 30.4 µM | [20] 54 nM

C=C1C(C)(C)[C@@]2(Cl)C(Cl)[C@]1(Cl)C(Cl)(Cl)C2(Cl)Cl (stereo partly drawn)
inactive: [2] | [3] | [4] | [5] | [6] | [7] | [8] | [9] | [10] | [11] | [12] | [13] | [14] | [15] | [16]
active: [19] 67.3 µM | [20] 12000 nM

CCC(C)(C)c1cc(O)c(C(C)(C)CC)cc1O
active: [1] 54.5 µM | [3] 48.6 µM | [20] 4860 nM
inactive: [2] | [4] | [5] | [6] | [7] | [8] | [9] | [10] | [11] | [13] | [14] | [15] | [16] | [17]

C1CC(COCC2CO2)CCC1COCC1CO1 (stereo not drawn)
inactive: [1] | [2] | [3] | [4] | [20] | [5] | [6] | [7] | [8] | [9] | [10] | [11] | [12] | [13] | [14] | [15] | [16] | [17]

Clc1ccc(C(c2ccccc2Cl)C(Cl)Cl)cc1 (stereo not drawn)
active: [1] 68.6 µM | [19] 23.7 µM | [20] 13.3 µM and 27.3 µM | [18] 10.7 µM and 27.5 µM
inactive: [3] | [4] | [5] | [6] | [7] | [8] | [9] | [10] | [11] | [12] | [13] | [14] | [15] | [16]

CCCCCCCCCC(=O)N(C)C
inactive: [1] | [2] | [3] | [4] | [5] | [6] | [7] | [8] | [9] | [10] | [11] | [12] | [13] | [14] | [15] | [16] | [17] | [18]
